This excerpt belongs to a sample that is enriched for hits.
ST2 inh: IL1RL1 inhibition | Q01638 | AlphaLISA ST2-Fc/biotin-IL-33 interaction, 1 h | inhibition, % for hits at 17 µM | actives 2.3% (n = 78,000); in the data active means inhibition above about 30%
Target sequence (Q01638 whole entry, looked up): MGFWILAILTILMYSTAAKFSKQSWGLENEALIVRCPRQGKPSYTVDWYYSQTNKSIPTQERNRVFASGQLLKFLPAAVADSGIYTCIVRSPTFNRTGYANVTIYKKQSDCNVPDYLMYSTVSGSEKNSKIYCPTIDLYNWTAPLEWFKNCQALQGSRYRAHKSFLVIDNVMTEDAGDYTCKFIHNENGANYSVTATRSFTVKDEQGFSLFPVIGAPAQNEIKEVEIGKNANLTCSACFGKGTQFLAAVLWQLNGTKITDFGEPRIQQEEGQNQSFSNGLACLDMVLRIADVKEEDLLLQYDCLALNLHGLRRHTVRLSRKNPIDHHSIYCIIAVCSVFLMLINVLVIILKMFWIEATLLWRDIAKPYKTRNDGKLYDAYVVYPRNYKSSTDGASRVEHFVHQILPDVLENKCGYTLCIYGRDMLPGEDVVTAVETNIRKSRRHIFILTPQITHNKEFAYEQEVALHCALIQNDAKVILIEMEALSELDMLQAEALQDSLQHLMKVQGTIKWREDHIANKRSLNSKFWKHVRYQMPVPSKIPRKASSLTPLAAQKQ
Large screens that a line does not name were inactive; ! = not confirmed by another sample.

O=C(Nc1ccc(Cl)cc1)c1cnccn1	none
O=C(O)c1ccc(NC(=O)c2cccc([N+](=O)[O-])c2)cc1	none
O=C(NC1CCCC1)c1ccc(OC2CCN(C(=O)C(=O)c3ccco3)CC2)c(Cl)c1	none
COc1ccc(C(=O)Cn2c(C(F)(F)F)nc3ccccc32)cc1	none
O=C(Nc1ccc(N2CCOCC2)cc1)c1ccccc1	none
N#Cc1ccc(Oc2ccc(Cl)cc2)cc1C#N	none
CCOCC(=O)Nc1c(C(=O)Nc2cccc(F)c2)oc2ccccc12	none
CNC(=O)[C@@H]1C[C@H](N)CN1C1CSCCSC1	none
CCc1cccc(C)c1NC(=O)c1ccc(C)c(Cl)c1	none
COc1cccc(NC(=O)CCC2CCN(Cc3cc4ccccc4o3)CC2)c1	none
CC(=O)N1c2ccccc2NC2=C(C(=O)CCC2)C1c1ccco1 (configuration not stated)	none
Cn1c(=O)c2c(nc(SCC(=O)O)n2Cc2cc3c(cc2Cl)OCO3)n(C)c1=O	ST2 inh 37%
COc1ccccc1/C=C/C1=NC(=C\c2ccccc2Cl)/C(=O)O1	none
CC(c1cccc(-c2cc(N3CCOCC3)nc(N)n2)c1)N1CCCC1 (configuration not stated)	none
COc1ccccc1/C=C/C1=NC(=C\c2ccc(Cl)cc2)/C(=O)O1	none
O=C(O)c1cccnc1SC1CC(=O)N(c2ccc(N3CCOCC3)cc2)C1=O (configuration not stated)	none
O=C(CC1=CCNCC1)N1CCC(c2cc(Cc3ccccc3)[nH]n2)CC1	none
CCN(CC)C(=NS(=O)(=O)c1cc(C)ccc1C)c1ccccc1	none
Cc1c(C(=O)Cc2ccccc2)n(C)c2ccccc12	ST2 inh 37%
COC1(C#CC(=O)c2ccc([N+](=O)[O-])cc2)CCCCC1	ST2 inh 61%
CCc1ccc(N2CSC3=C(C#N)C(c4cc(OC)ccc4OC)CC(=O)N3C2)cc1 (configuration not stated)	none
Cc1ccc(-c2noc(CCC(=O)N(C)Cc3ccccc3)n2)cc1	none
CC(CN1CCc2ccccc2C1)NC(=O)c1cccc2ccnn12 (configuration not stated)	none
COc1cccc(CNc2ccc3c(c2)ncn3C)c1O	none
COc1cccc(CN2CC(C(=O)N3CCN(c4cccc(C)n4)CC3)CCC2=O)c1 (configuration not stated)	none
c1ccc(-c2nnc(-c3cccnc3)o2)cc1	none
Cc1ccccc1CCN1CCCC(CN(C)C(=O)c2cc(C3CC3)[nH]n2)C1 (configuration not stated)	none
COc1ccc(N=c2scc(-c3ccc(I)cc3)n2CCO)cc1	ST2 inh 55%
O=C(NC1CCCC1)c1cc(-c2cccs2)on1	none
COC(=O)[C@@H]1CCCN1Cc1cnc2c(-c3ccccc3)cnn2c1	none
Cc1ccc(NCC(O)Cn2c(C)c(C)c3ccccc32)cc1 (configuration not stated)	ST2 inh 36%!
CC(=O)N1N=C(c2ccccc2)CC1c1ccc(Br)cc1 (configuration not stated)	none
O=C(NC[C@H]1O[C@@H](CO)[C@@H](O)[C@H]1N1CCN(c2ccc(F)cc2)CC1)C1CCCC1	none
O=C(Nc1ncc(CN2CCOCC2)s1)c1ccc(Cl)cc1Cl	none
COc1ccccc1C=C1C(=O)OC(C)(c2ccccc2)OC1=O (configuration not stated)	none
CCN1/C(=C2\C(=O)N(c3ccc(Cl)cc3)N=C2C)C=Cc2ccccc21	none
CCNC(=O)CC1SC(=Nc2ccc(OC)cc2)N(C)C1=O (configuration not stated)	none
COc1cc(NC(=O)c2noc3c2CCc2ccccc2-3)c(OC)cc1Cl	none
CCOc1cccc(/C=C/c2ccc3cccc(O)c3n2)c1OC	ST2 inh 54%
Cc1ccc(Nc2nnc(Cc3ccccc3Cl)c(=O)[nH]2)c(C)c1	none
Cc1ccc(Nc2cc(C)nc(Nc3ccc(NC(=O)c4ccc(Br)o4)cc3)n2)cc1	none
O=C(c1ccccc1)c1ccc(N2CCN(C(=O)c3cccc(F)c3)CC2)c(F)c1	none
COc1cc2c(cc1OC)C(C(=O)N1CCCCC1C)C(c1cccs1)N(C)C2=O (configuration not stated)	none
COc1ccc(CN2CCCN(CC(=O)Nc3ccc(OC)c(OC)c3)S2(=O)=O)cc1	none
Cc1nccn1-c1ccc(CNC(C)CO)cc1 (configuration not stated)	none
O=C(CCS(=O)(=O)c1cccs1)Nc1ccc(C(=O)Nc2ccc(Cl)cc2)cc1	none
CN(CC(O)Cn1c2ccccc2c2ccccc21)S(=O)(=O)c1ccc(Br)cc1 (configuration not stated)	none
O=C1N=c2ccccc2=C1c1sc(Nc2ccc(Br)cc2)nc1O	ST2 inh 40%
CC1CCN(Cc2cc(Cn3ccnc3)c3cccnc3c2O)CC1	ST2 inh 51%
COc1cccc(-c2ncnn2-c2sc3c(c2C#N)CCCCC3)c1OC	none
Fc1ccc(-c2nnc(Nc3nc4c(F)cccc4s3)o2)cc1	none
O=C1S/C(=C\c2ccc(O)cc2)C(=O)N1c1ccc(O)cc1	none
CCN(CC)CCNC(=O)C1(O)c2cc(Br)ccc2NC(=O)N1c1ccccc1 (configuration not stated)	ST2 inh 31.0%!
COc1ccc2nc(SC(=O)c3ccccc3)nc(C)c2c1	ST2 inh 43%
Cc1ccc(Cl)cc1NS(=O)(=O)c1cccc2nonc12	none
CC1=CC(C)(C)Nc2ccc(OC(=O)COc3ccc(Cl)cc3)cc21	none
CC(C)CNC(=O)c1ccc(C2SCC(=O)N2CCc2ccccc2)cc1 (configuration not stated)	none
COc1ccc([C@@H]2C(C#N)=C(N)S[C@H]2C(=O)c2ccccc2)cc1	none
CCOc1ccc(N2C(=O)S/C(=C\c3ccc(O)cc3)C2=O)cc1	none
Fc1ccccc1N1CCN(Cc2ccco2)CC1	none
CCCCOc1ccc(S(=O)(=O)N2CCN(c3nc(C)cc(N4CCCC4)n3)CC2)cc1	none
COc1cc(C(=O)Nc2nc(-c3ccc4c(c3)OCO4)cs2)cc(OC)c1OC	none
Cn1c(=O)n(C)c2cc(CNC(=O)Cc3c[nH]c4ccccc34)ccc21	ST2 inh 30%
CCc1ccc(C(=O)c2c[nH]c3ccccc3c2=O)cc1	none
CCOc1ccc(N2C(=O)S/C(=C\c3ccc(C)o3)C2=O)cc1	ST2 inh 34.0%
CCCCOc1ccccc1C(=O)N1CCCC2(CN(C)C(=O)O2)C1 (configuration not stated)	none
COc1cc([N+](=O)[O-])cc(C=Nc2ccc(-c3nc4c(C)cccc4o3)cc2)c1O	none
O=C1C2CCCN2C(c2ccc(F)c(F)c2)N1c1nccs1 (configuration not stated)	none
O=C(c1cc(COc2ccc(F)c(F)c2)on1)N1CCC(c2ccccc2F)C1 (configuration not stated)	none
O=C1CC(c2ccccc2)CC2=C1C(c1cc3c(cc1[N+](=O)[O-])OCO3)Nc1ccccc1N2 (configuration not stated)	ST2 inh 44%
COc1ccccc1NC(=O)C(C(C)C)N1C(=O)c2ccccc2C1=O (configuration not stated)	none
Cn1c(=O)[nH]c2nnc(-c3cccs3)nc2c1=O	none
C=CCc1cc(OC)ccc1OCCOCCN1CCOCC1	none
Cn1nc(C2CCN(C(=O)C3COCCN3)CC2)n(-c2ccccc2)c1=O (configuration not stated)	none
Cc1cc(Br)c2c(c1)C(=O)C(=O)N2C	none
CCCCn1c(SCC#N)nc2c(sc3ccccc32)c1=O	none
Cc1ccc(NC(=O)C(NS(=O)(=O)c2cccs2)C(C)C)cc1Cl (configuration not stated)	none

Source: PubChem BioAssay
